Data: PubChem BioAssay (NCI)
About 83,000 compounds went through this panel and 20% of them were active in at least one assay; those are over-represented in the sample as a whole.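 Interpretation: 100, growth as untreated; towards 0, rising growth inhibition; 0, no net growth; 0 to -100, cell death. Compounds scoring below 10 were considered active.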 The source made the active and inactive calls.

Experiments:
Assay in all cases: NCI-60 one-dose screen, 48 h (100 = growth as untreated, 0 = no growth, -100 = all killed)
Settings in all cases: 10 µM
HCT-15 colon = system: HCT-15 colon
HT29 colon = system: HT29 colon
SNB-75 CNS = system: SNB-75 CNS
SNB-19 CNS = system: SNB-19 CNS
PC-3 prostate = system: PC-3 prostate
SK-MEL-5 melanoma = system: SK-MEL-5 melanoma
UACC-62 melanoma = system: UACC-62 melanoma
LOX IMVI melanoma = system: LOX IMVI melanoma
SK-MEL-28 melanoma = system: SK-MEL-28 melanoma
SK-MEL-2 melanoma = system: SK-MEL-2 melanoma
SN12C renal = system: SN12C renal
TK-10 renal = system: TK-10 renal
ACHN renal = system: ACHN renal
CCRF-CEM leukemia = system: CCRF-CEM leukemia
EKVX NSCLC = system: EKVX NSCLC
UO-31 renal = system: UO-31 renal
CAKI-1 renal = system: CAKI-1 renal
MOLT-4 leukemia = system: MOLT-4 leukemia
A498 renal = system: A498 renal
U251 CNS = system: U251 CNS

Measured: growth

Cc1cn(-c2cc(F)cc(NC(=O)c3ccc(C)c(Nc4nccc(-c5cccnc5)n4)c3)c2)cn1
active: HT29 colon 2.89% | SNB-75 CNS -20.8% | SNB-19 CNS 6.01% | TK-10 renal -36.3% | ACHN renal -22.3%
inactive: HCT-15 colon 74.9% | PC-3 prostate 68.6% | SK-MEL-5 melanoma 87.8% | UACC-62 melanoma 40.9% | LOX IMVI melanoma 17% | SK-MEL-28 melanoma 28.2% | SK-MEL-2 melanoma 64.4% | SN12C renal 20.9% | CCRF-CEM leukemia 45.6%

COc1ccc(-c2nn(-c3cccc(Cl)c3)cc2-c2cc(-c3cccs3)[nH]c(=S)n2)cc1
inactive: HCT-15 colon 45.7% | HT29 colon 62.2% | SNB-75 CNS 67.4% | SNB-19 CNS 44.7% | PC-3 prostate 48.5% | SK-MEL-5 melanoma 52.2% | UACC-62 melanoma 44.9% | LOX IMVI melanoma 43.4% | SK-MEL-28 melanoma 57.3% | SK-MEL-2 melanoma 71.3% | EKVX NSCLC 44.6% | SN12C renal 61.1% | UO-31 renal 24.3% | TK-10 renal 66.7% | ACHN renal 48.4% | CAKI-1 renal 12.5% | CCRF-CEM leukemia 39.5% | MOLT-4 leukemia 21.9%

Cc1cccc(N=Cc2ccccc2O)c1C
inactive: HCT-15 colon 108% | HT29 colon 97.7% | SNB-75 CNS 97.3% | SNB-19 CNS 90.5% | PC-3 prostate 94.6% | SK-MEL-5 melanoma 103% | UACC-62 melanoma 95.2% | SK-MEL-28 melanoma 106% | SK-MEL-2 melanoma 129% | EKVX NSCLC 93.7% | UO-31 renal 105% | TK-10 renal 121% | ACHN renal 110% | CAKI-1 renal 92.4% | A498 renal 106% | CCRF-CEM leukemia 101% | MOLT-4 leukemia 98.1%

COc1ccc(/C(C#N)=C/c2ccccc2OC)cc1
active: HT29 colon 6.29% | SK-MEL-5 melanoma 9.12%
inactive: HCT-15 colon 23.8% | SNB-75 CNS 28.4% | SNB-19 CNS 51.9% | PC-3 prostate 55.6% | UACC-62 melanoma 41.6% | LOX IMVI melanoma 37.2% | SK-MEL-28 melanoma 51.8% | SK-MEL-2 melanoma 15.9% | EKVX NSCLC 64.6% | SN12C renal 47.3% | UO-31 renal 52.2% | TK-10 renal 53% | ACHN renal 44.1% | CAKI-1 renal 39% | A498 renal 25.6% | CCRF-CEM leukemia 16.2% | MOLT-4 leukemia 21.3%

COc1ccc(-c2nn(-c3cccc(Cl)c3)cc2-c2c(C#N)c(=O)n3[nH]c(-c4ccc(C)cc4)nc3c2C#N)cc1
inactive: HCT-15 colon 65.2% | SNB-75 CNS 36.4% | SNB-19 CNS 64.2% | PC-3 prostate 68.6% | SK-MEL-5 melanoma 68.6% | UACC-62 melanoma 57.1% | LOX IMVI melanoma 39.7% | SK-MEL-28 melanoma 92.3% | SK-MEL-2 melanoma 46% | EKVX NSCLC 37.9% | UO-31 renal 34.7% | TK-10 renal 58% | ACHN renal 43.2% | CAKI-1 renal 15.2% | CCRF-CEM leukemia 31.4%
active: HT29 colon 5.33% | MOLT-4 leukemia -23.8%

CC(=O)COc1ccc(Cl)cc1Cl
inactive: HCT-15 colon 107% | HT29 colon 105% | SNB-19 CNS 118% | U251 CNS 97.9% | PC-3 prostate 102% | SK-MEL-5 melanoma 99.8% | UACC-62 melanoma 96.7% | LOX IMVI melanoma 94.9% | SK-MEL-28 melanoma 113% | SK-MEL-2 melanoma 113% | SN12C renal 95.3% | TK-10 renal 105% | ACHN renal 116% | CAKI-1 renal 107% | A498 renal 82.9%

O=C1c2ccccc2C(=O)c2c1ccc(C(Br)Br)c2Cl
active: U251 CNS -26% | LOX IMVI melanoma -84.4% | SN12C renal -48.5% | ACHN renal -74.1% | CCRF-CEM leukemia -6.37% | MOLT-4 leukemia -1.06%
inactive: HCT-15 colon 44% | SNB-75 CNS 91.4% | SNB-19 CNS 42.9% | PC-3 prostate 40.5% | SK-MEL-5 melanoma 74% | UACC-62 melanoma 47.2% | SK-MEL-28 melanoma 92.3% | SK-MEL-2 melanoma 60.7% | EKVX NSCLC 66.6% | UO-31 renal 52.4% | TK-10 renal 83.9% | A498 renal 108%

C/C=C/CSC(C)(C)C(=O)NC
inactive: HCT-15 colon 100% | SNB-75 CNS 92% | SNB-19 CNS 101% | U251 CNS 104% | PC-3 prostate 92.8% | SK-MEL-5 melanoma 101% | UACC-62 melanoma 105% | LOX IMVI melanoma 97% | SK-MEL-28 melanoma 112% | SK-MEL-2 melanoma 109% | EKVX NSCLC 99.8% | SN12C renal 106% | UO-31 renal 93.8% | TK-10 renal 103% | ACHN renal 108% | A498 renal 103% | CCRF-CEM leukemia 98.5% | MOLT-4 leukemia 102%

CC(C)(C)c1ccc(S(=O)(=O)N[C@H]2CC[C@H]3[C@@H]4CCc5cc(O)c([N+](=O)[O-])cc5[C@H]4CC[C@]23C)cc1
inactive: HCT-15 colon 87.9% | HT29 colon 70% | PC-3 prostate 47.4% | SK-MEL-5 melanoma 83.5% | UACC-62 melanoma 84.2% | SK-MEL-28 melanoma 77% | SN12C renal 71.8% | UO-31 renal 35.2% | TK-10 renal 90.6% | ACHN renal 30% | CAKI-1 renal 46.3% | A498 renal 75.8% | MOLT-4 leukemia 78.5%
active: SNB-75 CNS 5.54%

CN(C)c1ncnc2c1nnn2C1OC(CO)C(O)C1O (configuration not stated)
inactive: SNB-75 CNS 28.3% | SNB-19 CNS 33.9% | PC-3 prostate 21.7% | SK-MEL-28 melanoma 12.6% | EKVX NSCLC 39.9% | SN12C renal 18.7% | A498 renal 22.3%
active: HCT-15 colon 7.45% | HT29 colon 0.427% | SK-MEL-5 melanoma -12.6% | LOX IMVI melanoma 9.03% | SK-MEL-2 melanoma -17.2% | UO-31 renal 8.73% | TK-10 renal -2.87% | ACHN renal 5.56% | CAKI-1 renal 7.19% | CCRF-CEM leukemia 8.83% | MOLT-4 leukemia 8.29%

N#CC1=C(N)Oc2cc(N)ccc2C1c1cccnc1 (configuration not stated)
inactive: HCT-15 colon 95.6% | SNB-75 CNS 79.3% | SNB-19 CNS 103% | U251 CNS 102% | PC-3 prostate 88.7% | SK-MEL-5 melanoma 99.3% | UACC-62 melanoma 101% | LOX IMVI melanoma 95.1% | SK-MEL-28 melanoma 102% | SK-MEL-2 melanoma 97.4% | EKVX NSCLC 96.5% | SN12C renal 98.5% | UO-31 renal 84.8% | TK-10 renal 119% | ACHN renal 96.7% | A498 renal 93.5% | MOLT-4 leukemia 89.6%

CCOC(=O)c1cc(C(=O)c2cc(OC)cc(OC)c2)n2ncc3ccccc3c12
inactive: HCT-15 colon 29.8% | SNB-19 CNS 46.8% | PC-3 prostate 31.7% | SK-MEL-5 melanoma 18.7% | UACC-62 melanoma 41.7% | SK-MEL-28 melanoma 63% | SK-MEL-2 melanoma 15.4% | EKVX NSCLC 61.5% | SN12C renal 39.9% | UO-31 renal 19% | A498 renal 16.5% | CCRF-CEM leukemia 23.5% | MOLT-4 leukemia 29%
active: SNB-75 CNS -10% | U251 CNS -13.4% | LOX IMVI melanoma 9.99% | TK-10 renal -8.97%

CN1CCN(CCC(=O)Nc2cccc(-n3cc(-c4ccncc4)c(-c4ccc(Cl)c(O)c4)n3)c2)CC1
inactive: HCT-15 colon 39.3% | SNB-75 CNS 24.5% | SNB-19 CNS 55% | U251 CNS 32.4% | PC-3 prostate 29.3% | SK-MEL-5 melanoma 24.2% | UACC-62 melanoma 46.9% | LOX IMVI melanoma 15.7% | SK-MEL-28 melanoma 57.7% | SK-MEL-2 melanoma 34.5% | EKVX NSCLC 74.1% | SN12C renal 61.8% | UO-31 renal 46.9% | TK-10 renal 103% | ACHN renal 45.5% | A498 renal 34.5% | CCRF-CEM leukemia 24.9% | MOLT-4 leukemia 25.6%

O=C(Nc1ccc(OCc2nnc(-c3ccc(Cl)cc3)o2)c(F)c1)Nc1ccc(Cl)c(C(F)(F)F)c1
inactive: SNB-75 CNS 20.4% | SK-MEL-28 melanoma 20.2% | CAKI-1 renal 13.3%
active: HCT-15 colon 9.78% | HT29 colon -3.97% | U251 CNS -2.02% | PC-3 prostate 5.92% | SK-MEL-5 melanoma -35.7% | LOX IMVI melanoma 3.22% | SK-MEL-2 melanoma -20.2% | ACHN renal 0.519% | A498 renal -23.7% | CCRF-CEM leukemia 4.05% | MOLT-4 leukemia -1.55%

O=C(CCC(C(=O)c1ccccc1)c1ccccc1)c1ccccc1 (configuration not stated)
inactive: HCT-15 colon 45.8% | SNB-75 CNS 79.9% | SNB-19 CNS 89.8% | U251 CNS 90.4% | PC-3 prostate 55.5% | SK-MEL-5 melanoma 82.5% | UACC-62 melanoma 63% | LOX IMVI melanoma 91.9% | SK-MEL-28 melanoma 80.5% | SK-MEL-2 melanoma 45.4% | EKVX NSCLC 76.2% | SN12C renal 79.7% | UO-31 renal 72.1% | TK-10 renal 102% | ACHN renal 72.2% | CAKI-1 renal 52% | A498 renal 80.6% | CCRF-CEM leukemia 38.2%

COC(=O)c1c[nH]c2cc(OC(C)C)c(OC(C)C)cc2c1=O
active: U251 CNS 6.2%
inactive: HCT-15 colon 101% | HT29 colon 95.6% | SNB-19 CNS 105% | PC-3 prostate 93.1% | SK-MEL-5 melanoma 98.3% | UACC-62 melanoma 106% | LOX IMVI melanoma 95.9% | SK-MEL-28 melanoma 117% | EKVX NSCLC 98.8% | UO-31 renal 84% | TK-10 renal 113% | ACHN renal 100% | CAKI-1 renal 97.2% | A498 renal 103% | CCRF-CEM leukemia 80.9% | MOLT-4 leukemia 109%

Oc1ccc(-c2[nH]c3ccccc3c2-c2nc3ccccc3o2)cc1
inactive: HCT-15 colon 25.4% | SNB-75 CNS 52.3% | SNB-19 CNS 89.6% | U251 CNS 60.9% | PC-3 prostate 57.4% | SK-MEL-5 melanoma 43.4% | UACC-62 melanoma 59.6% | LOX IMVI melanoma 34.6% | SK-MEL-28 melanoma 58% | SK-MEL-2 melanoma 66.9% | EKVX NSCLC 83% | SN12C renal 84.2% | UO-31 renal 40.9% | TK-10 renal 84.8% | ACHN renal 51.6% | CAKI-1 renal 64% | A498 renal 81.4% | MOLT-4 leukemia 58.9%

CCOC(=O)CN(c1sc(C)c(C)c1C(=O)OCC)S(=O)(=O)c1ccc(C)cc1
inactive: HCT-15 colon 99.3% | HT29 colon 111% | SNB-75 CNS 91.7% | SNB-19 CNS 86.6% | PC-3 prostate 74.5% | SK-MEL-5 melanoma 73.2% | LOX IMVI melanoma 87.4% | SK-MEL-28 melanoma 102% | SK-MEL-2 melanoma 127% | SN12C renal 87% | UO-31 renal 80.7% | ACHN renal 98.1% | CAKI-1 renal 72.8% | CCRF-CEM leukemia 94.4% | MOLT-4 leukemia 97%
